Assay outcomes (PubChem)
Compounds with a hit are over-represented: about 12% of the library has one in this group of screens.
USP17 inh: blocks human USP17 ubiquitin-rhodamine cleavage | A8MUK1 | purified USP17, Ub-rhodamine cleavage fluorescence, 3 h | inhibition, % at 50 µM | 47,000 tested, 6.5% active | AID 1645855
OTUD3 block: blocks human OTUD3 ubiquitin-rhodamine cleavage; inhibition, % at 25 µM; 47,000 tested, 0.7% active; Q5T2D3; purified OTUD3, Ub-rhodamine fluorescence, 2 h
USP30 block: blocks human USP30 ubiquitin-rhodamine cleavage. purified USP30, Ub-rhodamine cleavage fluorescence. AID 1645860. inhibition, % at 25 µM. 47,000 tested, 5.3% active
USP28 block: blocks human USP28 ubiquitin-rhodamine cleavage; purified USP28, Ub-rhodamine cleavage fluorescence, 30 min; Q96RU2; 47,000 tested, 3% active; inhibition, % at 25 µM
Target sequence (Q96RU2 whole entry, looked up): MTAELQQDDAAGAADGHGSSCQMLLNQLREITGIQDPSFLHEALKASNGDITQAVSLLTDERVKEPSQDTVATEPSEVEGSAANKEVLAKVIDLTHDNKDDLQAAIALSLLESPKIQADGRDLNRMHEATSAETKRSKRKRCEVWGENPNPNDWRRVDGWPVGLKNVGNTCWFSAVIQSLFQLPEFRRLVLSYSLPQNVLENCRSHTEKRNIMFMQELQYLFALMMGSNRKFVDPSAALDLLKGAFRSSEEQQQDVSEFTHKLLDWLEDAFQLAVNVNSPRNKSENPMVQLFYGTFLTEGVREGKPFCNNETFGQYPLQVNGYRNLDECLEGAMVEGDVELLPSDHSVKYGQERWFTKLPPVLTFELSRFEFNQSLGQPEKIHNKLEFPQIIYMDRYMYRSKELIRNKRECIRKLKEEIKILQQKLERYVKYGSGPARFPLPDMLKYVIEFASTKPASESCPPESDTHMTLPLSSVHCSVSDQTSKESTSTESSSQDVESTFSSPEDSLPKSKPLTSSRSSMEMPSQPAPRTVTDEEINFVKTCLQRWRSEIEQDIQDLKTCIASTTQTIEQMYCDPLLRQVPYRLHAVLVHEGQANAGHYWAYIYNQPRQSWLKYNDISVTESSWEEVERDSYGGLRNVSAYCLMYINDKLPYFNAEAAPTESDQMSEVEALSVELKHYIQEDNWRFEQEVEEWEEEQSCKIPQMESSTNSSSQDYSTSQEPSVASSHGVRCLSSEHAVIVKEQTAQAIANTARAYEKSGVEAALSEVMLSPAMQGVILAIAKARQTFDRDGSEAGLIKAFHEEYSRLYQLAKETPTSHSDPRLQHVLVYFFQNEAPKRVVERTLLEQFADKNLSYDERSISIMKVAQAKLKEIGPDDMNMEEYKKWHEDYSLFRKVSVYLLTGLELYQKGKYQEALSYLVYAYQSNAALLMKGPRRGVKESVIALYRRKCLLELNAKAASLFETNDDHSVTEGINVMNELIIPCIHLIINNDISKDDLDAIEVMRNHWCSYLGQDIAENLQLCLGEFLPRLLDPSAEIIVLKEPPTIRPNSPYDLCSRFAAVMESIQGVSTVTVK
Each line names hits and unclear results; the compound was inactive in the other large screens. Cut-off read from the data, not from the text of the source: active = inhibition above about 30%; inactive = the rest.

CCc1ccc(-n2ccc(=O)c(-c3nc(-c4cccc(F)c4)no3)n2)cc1	none (no result: USP17 inh)
CCOC(=O)c1ccc(NC(=O)COc2cccc3c2CCN(CC)C3=O)cc1	USP28 block 69.1
CO[C@H]1/C=C/OC2(C)Oc3c(C)c(O)c4c(c3C2=O)C2(C=C(NC(=O)/C(C)=C\C=C\[C@H](C)[C@H](O)[C@@H](C)[C@@H](O)[C@@H](C)[C@H](OC(C)=O)C1C)C4=O)OCC(=O)O2 (stereo partly drawn)	USP17 inh 60
Cn1c(CN2CCCCCC2)nc2cc(NC(=O)c3ccccc3)ccc21	USP17 inh 50.8
O=C1CCSc2ccc(S(=O)(=O)Nc3cccc(Cl)c3)cc2N1	none
Cc1c(OCc2ccccc2F)ccc2c1OC(C)(C)CC2=O	USP17 inh 30.7
O=C(NCC1CC1)[C@H]1CCS(=O)(=O)[C@@H]2CN(Cc3ccccc3F)C[C@H]12	none
COc1ccc(CCNC(=O)c2cc(C3CC3)nc3c2cnn3C(C)C)cc1	USP28 block 67.7
O=C(NCc1ccccc1Cl)C1CCCN(c2nc3ccsc3c(=O)s2)C1 (stereo not drawn)	USP17 inh 54.6
COc1ccc(NC(=O)c2cc(-c3ccco3)on2)c(OC)c1	none
Cc1c(C#N)c2ccccc2n1CC(=O)NCC1CCCO1 (stereo not drawn)	none
O=C(O)c1cccc2oc(-c3cccc4oc(-c5ccccc5O)nc34)nc12	USP17 inh 46
CO/C=C/C(=O)c1cc2cnc3c(=N)cc(NC(C)=O)c([nH]1)c23	USP17 inh 54.4, USP28 block 42.7
COc1cccc(CCN2C[C@@]34CN(C(=O)c5ccncc5)C[C@@H](C[C@@H]3S2(=O)=O)O4)c1	none
CC(=O)c1ccc(N2CCN(C(=O)c3cc(Cl)c4c(c3)OCCO4)CC2)cc1	USP17 inh 64, USP30 block 34
COc1cc(O)c2c(c1O)C(=O)c1cc(C)ncc1C2=O	USP17 inh 43
CCN(CC)c1ccc(C(=O)CN2CCC(S(=O)(=O)c3ccc(-c4ccco4)cc3)CC2)cc1	USP17 inh 31.2
O=C(CSc1ccc2nnc(-c3ccncc3)n2n1)Nc1cccc(C(F)(F)F)c1	USP17 inh 47.3
O=C(NCc1ccccc1Cl)c1ccc(-c2nnc(-c3ccccc3)o2)cc1	USP17 inh 62, USP30 block 36
Cc1cccc(CNc2cc(-n3ccnc3)ncn2)c1	none
COc1cc(OC)c(NC(=O)Nc2nnc(CC(=O)N3CCOCC3)s2)cc1Cl	none
O=C(Cn1c(=O)c2cccn2c2ccccc21)NCc1ccc(F)cc1	none
COc1ccc(S(=O)(=O)c2cnc3cc(OC)c(OC)cc3c2Nc2ccc(F)cc2)cc1	none
CO\C=C(C(=O)OC)/C(C)=C\C=C\c1ccc(OCC=C(C)C)c(O)c1	USP17 inh 40
Cc1ccc(S(=O)(=O)Nc2ccccc2SCCS(=O)(=O)c2ccc(Cl)cc2)cc1	USP30 block 51
CCc1nc2sc(C(C)C)nn2c1S(=O)(=O)N1CCCCCC1	USP30 block 35.6
CC1CCN(S(=O)(=O)N2CCCC(C(=O)NCc3ccccc3)C2)CC1 (stereo not drawn)	USP30 block 36
O=C(Nc1cccnc1)c1[nH]nc2c1COc1ccccc1-2	none
CC(=O)NC(Cc1ccccc1C)C(=O)NC1CCN(C(=O)C2CCCCC2)CC1 (stereo not drawn)	none
Cc1ccc(S(=O)(=O)NCc2ccc(C(=O)NCCc3ccc(S(N)(=O)=O)cc3)cc2)cc1	USP17 inh 88, OTUD3 block 77, USP30 block 88, USP28 block 69
COCCn1ccc2nc(C)c(C(=O)NCc3ccccc3)cc2c1=O	none
O=C(NCc1ccc2c(c1)OCO2)c1[nH]nc2c1CCc1ccccc1-2	USP17 inh 60, USP30 block 57
CCn1cc(-c2nc(-c3ccccn3)no2)c(=O)c2cc(F)ccc21	USP17 inh 58
CC(=O)CSc1nnc(-c2cnn(-c3ccccc3)c2N)o1	none
CCCC(=O)N1CCC(c2nnc(C(=O)Nc3ccccc3)s2)CC1	none
COc1ccccc1CCNC(=O)c1cc(C2CC2)nc2c1cnn2C(C)C	none
O=S(=O)(c1ccccc1)N1CCN(c2cc(-c3cccnc3)[nH]n2)CC1	none
O=C(NCc1ccccc1CN1CCCC1)c1cccc2cccnc12	USP28 block 37.0
O=C(Nc1ccccc1)c1ccc2c(c1)CC(c1ccccc1)OC2=O (stereo not drawn)	USP17 inh 74.2
O=C1CC(c2ccco2)Cc2nc(N3CCc4ccccc43)ncc21 (stereo not drawn)	USP17 inh 37
CC(C)C12CN3CC(C(C)C)(CN(C1)C3[C@@H](O)[C@H](O)[C@H](O)[C@@H](O)CO)C2=O (stereo partly drawn)	USP30 block 30
COc1ccc(C(=O)N2CCC(Nc3cccnc3)C2)c(OC)n1 (stereo not drawn)	none
CC(C)C(=O)Nc1ccc(N2CCN(Cc3ccc(F)cc3)C2=O)nc1	USP17 inh 62
CCOC(=O)c1noc2ncnc(Nc3ccc4c(c3)OCO4)c12	none
O=C(NCc1ccc(F)cc1)C(c1ccccc1)c1ccccc1	USP30 block 30.8
Cc1ccc2nc(SCc3cn4c(C)cccc4n3)[nH]c2c1	none
CC1CCCN(C(=O)CN2C(=O)C3CCCN3C(=O)c3cc(F)ccc32)C1 (stereo not drawn)	none
Cn1c(CCC(=O)Nc2ccc3c(c2)CCC3)nc2cc(S(=O)(=O)N3CCOCC3)ccc21	USP17 inh 48, USP30 block 33
O=C(Nc1nc2c(s1)CN(C(=O)c1cc(-c3ccco3)on1)CC2)C1CC1	USP17 inh 34.8
CC(C)=CCC/C(C)=C/COc1ccc(/C=C2\C(=O)N(O)[C@@H](C)C(=O)N2O)cc1	USP30 block 33, USP28 block 47
COc1cccc(NC(=O)CSc2nnc(-c3ccc(OC)c(OC)c3)c(-c3ccc(OC)c(OC)c3)n2)c1	none
COc1ccc(S(=O)(=O)N2CCCCC2)cc1N(C)S(=O)(=O)c1ccc(C)cc1	none
C/C=C1/C2=CCCN3C(=O)O[C@H]([C@H]1O)[C@H]23	USP17 inh 72.2, USP28 block 69.1
COc1ccc(C)cc1NC(=O)CCc1nc2ccccc2[nH]1	none
Cc1ccc2[nH]c(=O)c(CN(CC3COCCO3)C(=O)Nc3ccccc3F)cc2c1 (stereo not drawn)	USP30 block 37
N#Cc1ccc(Oc2nc(F)c(Cl)c3c2N(CC2CCCO2)CCS3(=O)=O)cc1 (stereo not drawn)	USP17 inh 47
COCCN1C(=O)c2ccccc2C(C(=O)Nc2ccccn2)C1c1cccs1 (stereo not drawn)	none
CN1CC(C(=O)c2ccc(Oc3ccc(Cl)cc3)cc2Cl)C(c2ccccc2)C1 (stereo not drawn)	none
CCc1cc(=O)n(CC(=O)Nc2ccc3c(c2)OCCO3)c2c1c(C)nn2-c1ccc(C)cc1	USP17 inh 31, USP30 block 32
Cc1ccc(S(=O)(=O)Nc2ccccc2CCc2nc3ccccc3[nH]2)cc1	none
O=C(CSc1ccc2ccccc2c1)Nc1ccc2c(c1)OCCCO2	none
Cc1ccc(CN2CCCn3nc(C(=O)NCc4cccs4)cc3C2=O)cc1	none
COc1ccccc1CNC(=O)c1c(O)c2cnn(-c3cccc(C)c3)c2[nH]c1=O	USP17 inh 39.1, USP28 block 76.0
CC1Cc2cc(S(=O)(=O)N3CCCCCC3)ccc2N1C(=O)C1CC1 (stereo not drawn)	none
Cc1ccc(CN2CCC(c3nc(-c4ccncc4)n[nH]3)CC2)o1	none (no result: USP30 block, USP28 block)
O=C(Nc1ccc(Cl)cc1)C1CCCN(c2ncnc3nc[nH]c23)C1 (stereo not drawn)	USP17 inh 39.0
